High-throughput results (PubChem BioAssay)
KB-V1 MDR tox = KB-V1 MDR subline cytotoxicity; KB-V1 MDR cells viability, CellTiter-Glo, 72 h; Potency, µM (top dose mostly 46.1 µM), actives largely listed as cytotoxic; 400,000 tested, 3.4% active; AID 1347076; note: % is set by controls: 0 for no effect and ±100 for the full control effect; nearly all actives have a fitted effect of over 60% in size
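Luminescent ATP read-out (CellTiter-Glo, 10 min) measures survival of drug-selected KB-V1 MDR cells after 72 h, 37 degrees C compound exposure. Medium: phenol-red-free DMEM, 10% FBS. Values from fitted concentration-response curves.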
HT1080-NT tox = kills 2HG-producing HT-1080-NT fibrosarcoma cells; 360,000 tested, 1.6% active; HT-1080-NT fibrosarcoma viability, CellTiter-Glo ATP luminescence, 48 h; Potency, µM (doses to about 46.1 µM), inactives show top-dose activity, negative = less viability, hits mostly cytotoxic;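 note: NT is the 2HG producing partner of a matched IDH1 knockdown line; 0% = DMSO-treated cells and -100% = media-only wells without cells; nearly all actives have a fitted effect of over 55% in size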
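Fibrosarcoma NT cells, 750 per well in 5% FBS RPMI, were exposed to compound for 48 hours. Viability: CellTiter-Glo luminescence.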
SW480 rereplic = induces DNA re-replication in SW480 colon adenocarcinoma cells | 340,000 tested, 1.8% active | SW480 DNA re-replication, Hoechst DNA content imaging, 48 h | Potency, µM (doses to about 46.1 µM), for the others: at the top dose re-replication activation, most hits filed as activators; note: % of control where 0% means no effect; nearly all actives have a fitted effect of over 55% in size
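Cells (250 per well) received 23 nL compound or DMSO by pin tool and were kept 48 hr at 37 C, 5% CO2. Nuclei were then stained with Hoechst for 40 min and scanned for DNA content.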
MCF10A rerep = induces DNA re-replication in MCF 10a normal breast cells; MCF 10A DNA re-replication, Hoechst nuclear intensity, 48 h; 350,000 tested, 2.9% active; Potency, µM (highest dose often 46.1 µM), for the others: at the highest dose activity, positive = re-replication, hits mostly activators; note: % of control where 0% means no effect; nearly all actives have a fitted effect of over 50% in size
HT1080 IDH1KD tx = toxicity to HT-1080 IDH1 knockdown cells (counter line); 360,000 tested, 2% active; Potency, µM (titrated, usually from 46.1 µM), for the others: at the highest dose activity, negative = toxicity, hits mostly cytotoxic; HT-1080 IDH1 knockdown viability, ATP luminescence, 48 h;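 note: 0% = DMSO wells and -100% = cell-free medium wells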
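Luminescent ATP read-out (CellTiter-Glo, 10 min at room temperature) after 48 h compound exposure at 37 °C gave viability of IDH1-knockdown HT-1080 cells. Activity was normalised to DMSO and cell-free wells, then fitted as concentration-response curves.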
KB-3-1 cytotox = KB-3-1 parental cell cytotoxicity | KB-3-1 viability, CellTiter-Glo ATP luminescence, 72 h | Potency, µM (titrated, usually from 46.1 µM), usual class: cytotoxic | 400,000 tested, 1.4% active; note: % is set by controls: 0 for no effect and ±100 for the full control effect; nearly all actives have a fitted effect of over 60% in size
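Luminescent ATP read-out (CellTiter-Glo) measures survival of drug-naive KB-3-1 cells after 72 h compound exposure at 37 °C. Titration series was screened from lowest to highest concentration, with DMSO vehicle plates as background controls.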
The depositor's hits bear a star; i = inactive; ? = inconclusive; . = no result given; [ ] = dose if it differs, or a comment. A selection: hits, their analogues and other compounds. The true share with any hit is near 8%. Calls come from the whole dose curve; as a rule, active = well fitted curve in the direction sought with a large enough effect; inconclusive = small, poorly fitted or top-dose-only effect, or another doubt; inactive = no such curve, though single readings can be large; an effect the other way counts as inactive or inconclusive. Potency is the fitted concentration of half-maximal effect.

SMILES	KB-V1 MDR tox	HT1080-NT tox	SW480 rereplic	MCF10A rerep	HT1080 IDH1KD tx	KB-3-1 cytotox
COC(=O)c1cc(Cl)ccc1NCC(N)c1ccccc1 (configuration not stated)	i	20.6µM*	.	.	18.4µM*	i
CC(C)(C)c1ccc(OCc2cc(=O)n3c4c(sc3n2)CCCC4)cc1	i	.	.	.	.	i
CCOc1ccccc1/C=N/Nc1nc2c(N)ncnc2n1[C@H]1O[C@@H](CO)[C@H](O)[C@@H]1O	i	1.1%	8.2µM*	6.4%	-0.9%	i
COC(=O)c1cc(=O)n2c(sc3ccccc32)c1C#N	i	-6.9%	23.1µM*	20.6µM*	16.1%	i
Nc1cc([N+](=O)[O-])ccc1OCc1ccccc1	?	-2.8%	-3.4%	19.1%	-15.2%	i
CCOc1ccc2nc(N/C(N)=N/C(=S)Nc3ccc(OC)cc3)nc(C)c2c1	i	-3.3%	9.7%	?	-5.5%	i
CC(C)CCNC(=O)c1csc2c1CCCCC2	i	7.2%	-3.1%	8.3%	0.1%	i
CCCCn1c(N)c(N(CCOC)C(=O)COC(=O)COc2cc(C)c(Cl)cc2C(C)C)c(=O)[nH]c1=O	i	-27.8%	-562.7%	0.4%	?	i
O=C(NCCc1ccc(F)cc1)c1coc(=O)c(Br)c1	i	?	18.5%	4.11µM*	?	?
Cc1ccc(S(=O)(=O)N(C)c2ccc(OCC(=O)Nc3cc(C(=O)O)ccc3Cl)cc2)cc1	?	-1.6%	3.0%	1.4%	-2.3%	i
Cc1ccsc1C1Nc2ccccc2C(=O)N1O (configuration not stated)	?	-2.9%	16.4µM*	0.8%	-1.0%	i
CCCCC(=O)N(C)c1c(C)nc2ccc(C(=O)N(C)Cc3ccco3)cn12	i	9.4%	.	.	0.4%	i
CCCN1C(=O)S/C(=C\c2ccc(N3CCOCC3)o2)C1=O	?	?	3.66µM*	15.8µM*	?	?
C=CCOC(=O)C1=C(C)NC(=S)NC1/C=C/c1ccccc1 (configuration not stated)	i	12.6µM*	14.6µM*	-4.9%	?	i
CCN1C(=O)c2cccc3c(S(=O)(=O)Nc4ccncc4)ccc1c23	i	-1.8%	-0.4%	0.7%	-2.1%	i
O=C(c1cccc(S(=O)(=O)N2CCN(c3ccc(F)cc3)CC2)c1)N1CCCC(C(F)(F)F)C1 (configuration not stated)	?	16.4µM*	?	5.2%	?	?
COc1ccc(C(C)C)cc1S(=O)(=O)n1cnc(C)c1	i	?	20.6µM*	?	?	i
COc1ccc(C(OCC(O)CNCCc2ccccc2)c2ccc(OC)cc2)cc1 (configuration not stated)	16.4µM*	23.1µM*	?	22.7%	23.1µM*	?
Cc1ccc(S(=O)(=O)NCC(=O)OCC(=O)N(C)C2CCS(=O)(=O)C2)cc1 (configuration not stated)	i	1.7%	-4.0%	1.0%	5.5%	i
O=C(c1cccc(S(=O)(=O)Nc2ccccc2Cl)c1)N1CCCCCC1	18.4µM*	-4.0%	3.1%	7.8%	2.7%	i
Cc1noc(C)c1C(=O)N1CCN(C(=O)c2sc3cc(Cl)ccc3c2Cl)CC1	23.1µM*	-5.3%	0.4%	-3.3%	-2.5%	i
CN(Cc1ccc(OC(F)F)cc1)C(=O)c1cccc(S(=O)(=O)N2CCN(c3ccccc3)CC2)c1	i	-5.9%	-5.1%	-1.4%	-18.9%	7.31µM*
Cc1ccc2c(c1)-c1nc(-c3ccccc3)cc(-c3ccccc3)c1CO2	i	.	.	.	.	i
Cc1ccc(-n2cc(-c3ccccc3)c3c(N4CCOCC4)ncnc32)cc1	?	?	?	18.4µM*	?	i
COc1ccc(NC(=O)CNc2cc(C)ccc2C)cc1S(=O)(=O)N1CCOCC1	i	-0.4%	-17.9%	6.9%	1.0%	i
SMILES	KB-V1 MDR tox	HT1080-NT tox	SW480 rereplic	MCF10A rerep	HT1080 IDH1KD tx	KB-3-1 cytotox
COc1ccc2c(c1)c(CC(=O)Nc1nnc(C3CC3)s1)c(C)n2C(=O)c1ccc(Cl)cc1	?	23.1µM*	?	10.3µM*	?	?
CCOC(=O)C1CCN(C(c2cc3ccc(C)c(C)c3[nH]c2=O)c2nnnn2C2CCCCC2)CC1 (configuration not stated)	16.4µM*	-6.2%	0.3%	12.6%	?	i
CC(=O)C1CCC2C3CC(C)=C4CC(O)CCC4(C)C3CCC12C (configuration not stated)	i	?	?	?	?	?
CC(=O)c1sc(N/N=C\c2cccc(Br)c2)nc1C	?	-22.1%	10.6%	13µM*	?	i
Cc1ccc(-c2cnc3c(Cl)c(C)nn3c2)cc1	11.6µM*	-7.5%	10.3µM*	?	-26.1%	?
Cc1nc2c(ccc3nc(NC(=O)C4CC4)sc32)s1	20.6µM*	?	?	11.0%	?	?
O=C(CSc1nc2ccccc2nc1Cc1ccccc1)Nc1ccccc1C(F)(F)F	i	.	.	.	.	i
O=[N+]([O-])c1ccc(Cl)c(C2Nc3cccc4cccc(c34)N2)c1	?	-24.9%	0.9%	165.8%[0.0737 µM]	-5.5%	10.3µM*
CCCCCCCN(CCCCCCC)c1ccc(/C=C/c2ccnc3ccccc23)cc1	?	.	.	.	.	i
CCOc1ncccc1C(=O)OCc1cccc([N+](=O)[O-])c1	i	-2.5%	-9.1%	10.6%	12.8%	i
CC(C(=O)Nc1ccc(OCc2ccccc2)cc1)N1CCCC1 (configuration not stated)	i	-19.4%	?	?	?	i
O=C(/C=C/c1cccnc1)Nc1cccc([S+](=O)([O-])Nc2ccccc2F)c1	i	.	.	.	.	i
COc1ccc(C(=O)c2[nH]c(N)c(C(=O)NCCc3c[nH]c4ccccc34)c2-c2ccc(OC)c(OC)c2)cc1	i	?	.	.	?	?
Cc1cccc(OCC(=O)NCC(C)(C)N2CCOCC2)c1	i	-3.5%	?	11.6%	-22.0%	i
O=C(Nc1nc2ccccc2s1)c1cccc(S(=O)(=O)N2CCc3ccccc32)c1	?	?	-2.5%	10.1%	-24.9%	?
Cc1cc(CC(=O)O)c(C)n1-c1ccc(Cl)cc1	.	.	4.2%	-1.7%	.	.
CC(=O)c1ccc(NC(=O)c2cc3c(=O)oc4ccc(C)cc4c3s2)cc1	i	.	.	.	.	i
